The record followed here is PubChem BioAssay.

SMILES strings stand for the structures. Calls of active or inactive are those of the source.

The test system of test [1] is Wnt5a (protein binding on small-molecule microarray). Put plainly: small molecules binding Wnt5a protein – biophysical, small-molecule microarray, 635/667 nm fluorescence, primary screen (AID 1142).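 Note: fluorescence read at 667 nm with signal to noise per printed feature.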 The conditions noted are these: 635 nm fluorescence, higher = more signal.
Test [2] is described as follows: ATP-based viability of Huh7 replicon cells – cell-based, CellTiter-Glo luminescence, basal, 48 h, cytotoxicity control for HCV replication inhibitor project, primary screen (AID 1143).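 Note: Huh7 hepatoma cells carrying a hepatitis C replication reporter with no stimulus; test concentration not given here.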 Conditions: higher = more signal, called active from +8 up or from −8 down.
Test [3] in a line: basal CRE-LacZ reporter activity in PC12 – cell-based, unstimulated, primary screen (AID 1145). The conditions noted are these: no forskolin, luminescence, 4.5 h, higher = more signal, called active from +8 up or from −8 down.
Test [4] is described as follows: forskolin-driven CRE-LacZ activity in PC12 – cell-based, CRE-LacZ reporter, forskolin-stimulated, primary screen (AID 1146).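 Note: PC12 cells with 6xCRE LacZ reporter stimulated by forskolin 10 µM; beta-galactosidase reporter signal reflecting CREB driven transcription.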 The conditions noted are these: luminescence, 4.5 h, higher = more signal, called active from +8 up or from −8 down.
The target of test [5] is Streptavidin (Streptomyces avidinii) (UniProt P22629). Put plainly: compounds binding control protein streptavidin – biophysical, small-molecule microarray, 635/667 nm fluorescence, artefact control for SMM compound annotation, primary screen (AID 1147).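 Note: signal reflects streptavidin binding to arrayed compounds as a control protein.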 The conditions noted are these: higher = more signal.
Test [6] in a line: probe aInhba binding on compound microarray – biochemical, small-molecule microarray, 635/667 nm fluorescence, primary screen (AID 1148).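 Note: score merges 667nm spot fluorescence with signal-to-noise for antibody binding to printed compounds.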 The conditions noted are these: higher = more signal.
In test [7] the target is Torsin-1A (Homo sapiens) (UniProt O14656). Put plainly: TOR1A wild-type binding on microarray – cell lysate, small-molecule microarray, lysate, 635/667 nm, primary screen (AID 1149). The conditions noted are these: COS7 hTOR1A-WT lysate, 635 nm fluorescence, higher = more signal.
Test [8] shares this target. Put plainly: torsin A mutant lysate binding on microarrays – cell lysate, small-molecule microarray, COS7 lysate, 635/667 nm fluorescence, primary screen (AID 1150).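 Note: score pools 667 nm emission and signal to noise measuring lysate protein binding.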 Conditions: COS7 hTOR1A mutant lysate, 635 nm fluorescence, higher = more signal.
Test [9] deals with Sonic hedgehog protein (Shh). Put plainly: Sonic hedgehog microarray binding compounds – biochemical, small-molecule microarray, 635/667 nm fluorescence, primary screen (AID 1151).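 Note: Shh protein binding to compounds spotted on small-molecule microarray slides; score combines spot fluorescence intensity with signal-to-noise across triplicate slides.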 The conditions noted are these: 635 nm fluorescence, higher = more signal.
The nature of test [10]: optical density shifts of acrAB sulA E. coli – strain DRC41, OD650, 48 h, E. coli filamentation inducer project, primary screen (AID 1152).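 Note: E. coli MC1000 strain DRC41 lacking acrAB efflux pump and sulA.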 Conditions: higher = more signal, called active from +8 up or from −8 down.
Test [11] in a line: probe aLefty1 binding on compound microarray – biochemical, small-molecule microarray, 635/667 nm fluorescence, primary screen (AID 1153).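 Note: score merges spot fluorescence with signal-to-noise ratio from the scanned slide images.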 Conditions: higher = more signal.
Test [12] is described as follows: plasmodial surface anion channel blockers, osmotic lysis – cell-based, P. falciparum Indochina, OD700, 1 h, primary screen (AID 1154). Conditions: P. falciparum Indochina infected RBC osmotic lysis, higher = more signal, called active from +8 up or from −8 down.
Test [13] in a line: plasmodial surface anion channel blockers, osmotic lysis – cell-based, P. falciparum Indochina, OD700, 2 h, primary screen (AID 1155).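 Note: lysis reports solute entry through the parasite surface anion channel PSAC.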 Conditions: P. falciparum Indochina infected erythrocytes, higher = more signal, called active from +8 up or from −8 down.
A short description of test [14]: changes in parasitized red cell lysis, either direction – P. falciparum Indochina, OD700, 3 h, PSAC antagonist project, primary screen (AID 1156). Conditions: P. falciparum-infected erythrocytes, osmotic lysis, higher = more signal, called active from +8 up or from −8 down.
The nature of test [15]: plasmodial surface anion channel blockers, osmotic lysis – cell-based, P. falciparum Indochina, OD700, 18 h, primary screen (AID 1157). The conditions noted are these: P. falciparum Indochina infected erythrocytes, osmotic lysis OD700, 18 h; higher = more signal, called active from +8 up or from −8 down.
Test [16] is described as follows: S6 kinase pathway phospho-S6 level changes – cell-based, A549, cytoblot, luminescence, serum-stimulated, primary screen (AID 1158).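 Note: serum-stimulated A549 lung adenocarcinoma cells; signal is phosphorylated S6 detected by cytoblot immunostaining with HRP secondary.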 Conditions: 5 h, higher = more signal.
Test [17] has as its target NADPH oxidase 2 (Homo sapiens) (UniProt P04839). The test can be described thus: compounds shifting NOX2 Amplex Red fluorescence – cell-based, HEK293-NOX2, PMA-stimulated, NOX inhibitor project, primary screen (AID 1159). Note: test concentration not given here. Conditions: 45 min, higher = more signal, called active from +8 up or from −8 down.
In test [18] the target is NADPH oxidase 4 (Homo sapiens) (UniProt Q9NPH5). The test can be described thus: compounds shifting NOX4 Amplex Red fluorescence – cell-based, HEK293-NOX4, tetracycline-induced, NOX inhibitor project, primary screen (AID 1160). Conditions: HEK293-NOX4, Amplex Red H2O2 fluorescence, 45 min; higher = more signal, called active from +8 up or from −8 down.
Test [19] deals with NADPH oxidase 5 (Homo sapiens) (UniProt Q96PH1). Put plainly: compounds shifting NOX5 Amplex Red fluorescence – cell-based, HEK293-NOX5, NOX inhibitor project, primary screen (AID 1161). The conditions noted are these: HEK293-NOX5, ionomycin, 45 min, higher = more signal.
Chain of NADPH oxidase 5 (Homo sapiens) (Q96PH1 whole entry, looked up): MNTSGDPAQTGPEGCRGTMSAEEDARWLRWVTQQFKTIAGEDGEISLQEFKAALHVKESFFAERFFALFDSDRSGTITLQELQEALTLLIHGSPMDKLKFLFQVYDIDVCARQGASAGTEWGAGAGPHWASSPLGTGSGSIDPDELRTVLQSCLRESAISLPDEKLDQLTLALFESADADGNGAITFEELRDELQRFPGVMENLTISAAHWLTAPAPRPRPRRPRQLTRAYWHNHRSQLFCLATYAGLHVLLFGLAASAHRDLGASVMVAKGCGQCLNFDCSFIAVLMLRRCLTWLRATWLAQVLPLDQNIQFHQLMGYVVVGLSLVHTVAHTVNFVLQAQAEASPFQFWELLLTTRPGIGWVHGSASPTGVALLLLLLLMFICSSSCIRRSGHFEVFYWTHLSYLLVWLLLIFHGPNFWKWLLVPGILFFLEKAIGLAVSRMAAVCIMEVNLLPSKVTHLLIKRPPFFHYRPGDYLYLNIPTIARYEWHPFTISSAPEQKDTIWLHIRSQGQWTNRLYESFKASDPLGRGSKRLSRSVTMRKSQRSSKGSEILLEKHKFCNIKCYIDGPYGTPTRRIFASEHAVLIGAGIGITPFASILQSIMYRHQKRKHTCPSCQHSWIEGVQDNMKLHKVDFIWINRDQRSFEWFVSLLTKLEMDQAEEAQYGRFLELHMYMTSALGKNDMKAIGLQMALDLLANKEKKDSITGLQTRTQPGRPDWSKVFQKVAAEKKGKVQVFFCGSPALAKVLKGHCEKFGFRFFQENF

Chain of Streptavidin (Streptomyces avidinii) (P22629 whole entry, looked up): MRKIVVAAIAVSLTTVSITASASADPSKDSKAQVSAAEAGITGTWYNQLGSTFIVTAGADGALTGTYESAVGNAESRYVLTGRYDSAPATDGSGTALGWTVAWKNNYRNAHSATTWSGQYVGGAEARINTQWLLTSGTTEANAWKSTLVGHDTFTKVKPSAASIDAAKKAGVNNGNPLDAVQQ
Chain of NADPH oxidase 2 (Homo sapiens) (P04839 whole entry, looked up): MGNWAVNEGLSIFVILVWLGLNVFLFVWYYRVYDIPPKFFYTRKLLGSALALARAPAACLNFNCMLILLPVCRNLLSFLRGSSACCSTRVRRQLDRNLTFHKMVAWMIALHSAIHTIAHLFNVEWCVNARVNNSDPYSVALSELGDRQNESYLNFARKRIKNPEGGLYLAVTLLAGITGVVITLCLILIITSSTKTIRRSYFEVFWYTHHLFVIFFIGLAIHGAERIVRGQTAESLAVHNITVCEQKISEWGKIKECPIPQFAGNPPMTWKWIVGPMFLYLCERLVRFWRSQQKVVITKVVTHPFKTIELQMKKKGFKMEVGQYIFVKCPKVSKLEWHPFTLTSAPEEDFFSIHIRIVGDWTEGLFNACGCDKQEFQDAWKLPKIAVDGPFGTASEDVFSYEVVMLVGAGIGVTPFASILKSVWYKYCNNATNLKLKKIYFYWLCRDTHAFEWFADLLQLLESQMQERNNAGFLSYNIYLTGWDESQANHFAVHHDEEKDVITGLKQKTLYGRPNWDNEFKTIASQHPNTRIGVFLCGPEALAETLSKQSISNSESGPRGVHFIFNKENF
Chain of Torsin-1A (Homo sapiens) (O14656 whole entry, looked up): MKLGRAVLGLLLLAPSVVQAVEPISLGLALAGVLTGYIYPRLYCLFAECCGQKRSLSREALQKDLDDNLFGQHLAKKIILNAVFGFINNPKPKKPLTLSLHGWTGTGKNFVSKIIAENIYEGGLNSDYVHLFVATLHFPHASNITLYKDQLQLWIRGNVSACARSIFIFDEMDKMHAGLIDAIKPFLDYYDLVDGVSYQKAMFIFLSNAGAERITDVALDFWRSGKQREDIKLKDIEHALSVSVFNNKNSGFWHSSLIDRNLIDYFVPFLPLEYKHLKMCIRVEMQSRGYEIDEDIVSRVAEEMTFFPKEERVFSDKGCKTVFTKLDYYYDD
Chain of NADPH oxidase 4 (Homo sapiens) (Q9NPH5 whole entry, looked up): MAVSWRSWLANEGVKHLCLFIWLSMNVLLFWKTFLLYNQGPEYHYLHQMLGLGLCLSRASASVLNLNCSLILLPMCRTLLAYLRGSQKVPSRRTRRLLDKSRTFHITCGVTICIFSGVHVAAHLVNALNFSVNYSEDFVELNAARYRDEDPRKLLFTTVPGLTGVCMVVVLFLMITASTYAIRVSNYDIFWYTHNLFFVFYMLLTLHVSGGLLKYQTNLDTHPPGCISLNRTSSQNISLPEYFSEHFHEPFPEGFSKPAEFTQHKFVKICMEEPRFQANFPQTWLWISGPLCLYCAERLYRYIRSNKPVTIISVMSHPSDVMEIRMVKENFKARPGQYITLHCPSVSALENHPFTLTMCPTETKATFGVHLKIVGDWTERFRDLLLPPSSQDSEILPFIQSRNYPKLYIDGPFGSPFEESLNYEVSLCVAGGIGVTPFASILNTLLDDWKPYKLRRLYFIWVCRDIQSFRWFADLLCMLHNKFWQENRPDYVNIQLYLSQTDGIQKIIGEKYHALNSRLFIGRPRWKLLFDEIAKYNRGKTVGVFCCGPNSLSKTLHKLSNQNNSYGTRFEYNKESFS

For the compound `COC(=O)c1c(CC[C@@H](CO)NC(=O)N[C@H](Cn2cc(-c3cncn3C)nn2)C(C)C)oc(C(C)=O)c1C(=O)OC`, the composite z-score in [1] is 0.0781; in [5], 0.341; in test [6], -0.282; in [7], 0.422; in test [8], 0.368; in test [9] it was 0.75. The composite z-score in test [11] is -0.148. Moreover, the z-score in test [2] is -3.48 (inactive); in test [3] it was 1.01 (inactive); in test [4], -1.4 (inactive); in test [10], 2.49 (inactive); in test [12] it was 0.88 (inactive); in test [13] it was -0.0063 (inactive). Moreover, the z-score in test [14] was -0.181 (inactive); in test [15] it was -0.519 (inactive); in test [16] it was 2.93; in test [17] it was -1.33 (inactive); in test [18], 0.591 (inactive); in test [19] it was -0.295.
As for `CCN1C(C)=C(C(=O)OC)[C@@H](c2ccccc2)N2C(=O)[C@@]3(C(=O)OC)O[C@@]12[C@@H]1C(=O)N(c2ccccc2)C(=O)[C@@H]13`, the composite z-score was 0.313 in test [1]; 0.424 in test [5]; -0.211 in test [6]; 0.224 in test [7]; 0.644 in test [8]; 0.798 in [9]. The composite z-score in test [11] is 0.0166. The z-score in test [2] is -1.77 (inactive); in test [3] it was 0.384 (inactive); in test [4], -1.28 (inactive); in test [10], 0.325 (inactive); in [12], 0.69 (inactive); in test [13], -0.39 (inactive). For the same compound, the z-score in test [14] was 0.0305 (inactive); in test [15] it was -1.08 (inactive); in test [16] it was 0.422; in test [17], -0.816 (inactive); in test [18], 0.267 (inactive); in test [19], -0.283.
In the case of `CN1CCC(CCCO)=CC1C1CC1` (stereo unspecified), the composite z-score in [1] is 0.0651; in test [5] it was -0.0672; in test [6], -0.202; in test [7], 0.759; in test [8] it was 0.0677; in test [9] it was 1.23. Moreover, the composite z-score in test [11] was -0.0984. The z-score is -3.2 (inactive) in [2]; -0.131 (inactive) in [3]; -1.36 (inactive) in [4]; 1.08 (inactive) in test [10]; -0.369 (inactive) in test [12]; -1.58 (inactive) in test [13]. In addition, the z-score is -1.01 (inactive) in [14]; -1.9 (inactive) in [15]; 0.591 in [16]; 0.575 (inactive) in [17]; -0.0075 (inactive) in test [18]; 0.0296 in test [19].
With `CO[C@H]1COC(=O)CC=C[C@H](C)[C@@H](OC)COC(=O)CC=C[C@@H]1C`, the composite z-score in [1] is 0.27; in test [5], -0.538; in test [6], -0.227; in [7] it was 2.03; in [8], 0.621; in [9], 1.32. In [11], this compound yielded a composite z-score of 0.0962. The z-score in test [2] is -0.909 (inactive); in test [3] it was 0.786 (inactive); in test [4] it was -0.0885 (inactive); in test [10], 1.32 (inactive); in test [12] it was 1.35 (inactive); in [13] it was 0.636 (inactive). For the same compound, the z-score in [14] is 0.357 (inactive); in test [15] it was 0.254 (inactive); in test [16], 1.26; in [17], 0.59 (inactive); in test [18], 1.19 (inactive); in test [19], 0.435.
As to `C[C@@H]1CC[C@H]2C(=O)N3[C@@H](CC[C@@H](C)[C@@H]3c3cccc(N4CCOCC4)c3)C(=O)N2[C@H]1c1cccc(N2CCOCC2)c1`, the composite z-score was -0.0915 in test [1]; 0.766 in [5]; -0.278 in [6]; 1.38 in test [7]; 0.312 in test [8]; 0.106 in [9]. Further, the composite z-score in [11] turned out to be 0.191. The z-score in test [2] was -0.334 (inactive); in [3] it was 9.59 (active); in test [4], -0.84 (inactive); in test [10] it was 0.107 (inactive); in test [12], 0.43 (inactive); in test [13] it was 0.367 (inactive). Besides, the z-score was 0.567 (inactive) in test [14]; 0.197 (inactive) in test [15]; 0.348 in [16]; 1.07 (inactive) in test [17]; -1.09 (inactive) in test [18]; 0.125 in [19].
`C[C@@H]1CC[C@H]2C(=O)N3[C@@H](CC[C@@H](C)[C@@H]3c3cccc(N4CCOCC4)c3)C(=O)N2[C@H]1c1cccc(Br)c1`: the composite z-score in test [1] is 0.205; in test [5] it was 0.63; in test [6], 0.0561; in test [7] it was 0.472; in test [8], 0.418; in [9], 0.994. For the same compound, the composite z-score in test [11] is -0.0061. Besides, the z-score in [2] was -0.167 (inactive); in test [3] it was 4.71 (inactive); in [4], -0.902 (inactive); in test [10], 0.801 (inactive); in test [12] it was 8.99 (active); in test [13], 1.51 (inactive). Further, the z-score in test [14] was 0.826 (inactive); in test [15] it was 0.71 (inactive); in test [16], -0.246; in [17] it was 0.693 (inactive); in test [18], 0.815 (inactive); in test [19], 0.717.
For the compound `CO[C@H]1O[C@H](CO)[C@@H](OC(=O)CCc2ccccc2)[C@@H]2OC(=O)[C@H](Cc3cccc(Br)c3)C/C=C/C[C@@H](Cc3cccc(Br)c3)C(=O)O[C@@H]12`, the composite z-score was -0.0182 in test [1]; -0.115 in test [5]; -0.147 in [6]; 1.07 in test [7]; 0.358 in test [8]; -0.149 in test [9]. Also, the composite z-score in test [11] is -0.139. Moreover, the z-score is -3.47 (inactive) in test [2]; -0.198 (inactive) in test [3]; -0.896 (inactive) in test [4]; 3.1 (inactive) in [10]; 1.18 (inactive) in test [12]; -0.807 (inactive) in test [13]. Also, the z-score was -0.856 (inactive) in test [14]; -1.19 (inactive) in [15]; 2.26 in [16]; 2.16 (inactive) in test [17]; 1.57 (inactive) in test [18]; 1.28 in test [19].
Take `CO[C@H]1COC(=O)[C@H](C)COC(=O)[C@H](Cc2ccccc2)NC(=O)CC=C[C@H]1C`: the composite z-score in test [1] is 0.265; in test [5], -0.0705; in [6], 0.286; in [7], 0.715; in [8] it was -0.121; in [9] it was 1.61. Also, the composite z-score in [11] was 0.351. Further, the z-score in test [2] is -0.441 (inactive); in test [3], 0.707 (inactive); in test [4], -0.872 (inactive); in [10], 0.261 (inactive); in test [12], 0.341 (inactive); in test [13], -1.39 (inactive). Further, the z-score in [14] was 0.743 (inactive); in test [15], -1.83 (inactive); in test [16], 0.376; in [17], -0.823 (inactive); in test [18] it was 0.901 (inactive); in test [19] it was -0.0208.
As to `Cc1ccc(N2C(=O)c3ccccc3[C@](C)(C(=O)O)[C@@H]2c2ccc(CO)cc2)nc1`, the composite z-score in test [1] is -0.56; in test [5] it was -0.519; in [6] it was -0.267; in test [7], 1.11; in test [8], -0.144; in test [9], -0.751. Besides, the composite z-score in test [11] is -0.147. Besides, the z-score was -0.718 (inactive) in test [2]; -0.852 (inactive) in test [3]; -0.942 (inactive) in test [4]; 1.47 (inactive) in test [10]; 0.703 (inactive) in test [12]; -0.228 (inactive) in [13]. Further, the z-score in [14] is -0.0241 (inactive); in test [15], -0.211 (inactive); in [16], 0.283; in test [17], 0.775 (inactive); in [18] it was -0.975 (inactive); in test [19], -0.457.
